Assay results reported in ChEMBL document CHEMBL3433997, “St. Jude Leishmania screening dataset” (2016).

Assays:
Assay type in all cases: functional
[1] = target: Solute carrier family 2, facilitated glucose transporter member 1 (Homo sapiens) (UniProt P11166); assay: ST_JUDE_LEISH: Cytotoxicity at 2uM final concentration against transgenic Leishmania Mexicana promastigotes LmGLUT1 that are glucose transport deficient and complemented with the human glucose transporter GLUT1. Activity is measured by DNA content using SYBR green in vitro
[2] = target: Hexose transporter 1 (Plasmodium falciparum) (UniProt O97467); assay: ST_JUDE_LEISH: Cytotoxicity at 2uM final concentration against transgenic Leishmania Mexicana promastigotes LmPfHT that are glucose transport deficient and complemented with the Plasmodium falciparum hexose transporter. Activity is measured by DNA content using SYBR green in vitro
[3] = target: Glucose transporter (Leishmania mexicana) (UniProt O61059); assay: ST_JUDE_LEISH: Cytotoxicity at 2uM final concentration against transgenic Leishmania Mexicana promastigotes LmGT2 that are glucose transport deficient and complemented with the L. Mexicana glucose transporter 2. Activity is measured by DNA content using SYBR green in vitro

Sequence of Solute carrier family 2, facilitated glucose transporter member 1 (Homo sapiens) (P11166 whole entry): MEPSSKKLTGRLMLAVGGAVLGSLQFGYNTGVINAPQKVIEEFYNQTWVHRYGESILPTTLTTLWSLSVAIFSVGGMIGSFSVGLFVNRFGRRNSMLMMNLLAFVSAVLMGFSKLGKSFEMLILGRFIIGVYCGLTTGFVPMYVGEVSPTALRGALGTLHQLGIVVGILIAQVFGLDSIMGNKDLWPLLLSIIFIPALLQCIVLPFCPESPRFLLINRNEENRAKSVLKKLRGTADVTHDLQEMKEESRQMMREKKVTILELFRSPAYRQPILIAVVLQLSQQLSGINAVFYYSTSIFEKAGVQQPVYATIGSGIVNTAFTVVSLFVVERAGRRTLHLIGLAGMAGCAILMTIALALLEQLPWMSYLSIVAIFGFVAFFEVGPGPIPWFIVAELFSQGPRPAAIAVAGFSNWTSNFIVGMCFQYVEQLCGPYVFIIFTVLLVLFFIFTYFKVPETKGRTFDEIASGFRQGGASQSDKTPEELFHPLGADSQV

Row | Compound | inhibition [1] [%] | inhibition [2] [%] | inhibition [3] [%]
1 | COc1cc(Nc2ccnc3ccc(C(C)(C)C)cc23)cc(OC)c1OC | 0.32 | 0.17 | 1.66
2 | COc1ccc2nccc([C@@H](O)CN3CCC(NC(=O)/C=C/c4c[nH]c5c(C)cccc45)CC3)c2c1 | 1.59 | 1.23 | -5.23
3 | CCNc1cc(C(=O)N[C@@H](Cc2ccco2)[C@H](O)CNC2CCCCC2)cc(N2CCCCS2(=O)=O)c1 | 1.99 | 2.4 | 2.15
4 | COc1ccc(-c2ccc(NC(=O)c3ccccc3)cc2)cc1CN1CCCN(C)CC1 | 1.09 | -0.14 | -1.41
5 | CC(C)CNC(=O)c1cncc(-c2cccc(CNC3Cc4ccccc4C3)c2)c1 | 10.7 | 6.1 | 6.4
6 | Cc1cccc(Cl)c1Nc1nnc(-c2cccc(C(=O)NC[C@@H]3CC[C@H]4C[C@@H]3C4(C)C)c2)o1 | 10.6 | 8.97 | 6.65
7 | O=C(O)CCc1ccc(-c2c[nH]c3ncc(-c4ccc5ncccc5c4)cc23)cc1 | 10.2 | 8.63 | 5.55
8 | COc1ccc(Nc2nc(NC3CCCC3)cc(-c3ccc(OC)cc3)n2)cc1 | -0.76 | 0.56 | -0.75
9 | N#Cc1cc(C(=O)Nc2ccccc2)c(N)nc1SCC(=O)Nc1ccc(Br)cc1 | 8.21 | 5.88 | 4.96
10 | COc1ccc(NS(=O)(=O)c2cccc(C(=O)Nc3ccc(C(F)(F)F)cc3)c2)cc1N1CCN(CC(C)C)CC1 | 7.82 | 4.29 | 6.21
11 | Cc1cc(-c2nc3cc(C(=N)N)ccc3[nH]2)c(C)cc1-c1nc2cc(C(=N)N)ccc2[nH]1 | 4.57 | 3.95 | 0.94
12 | COc1cccc(CNC[C@@H](O)[C@H](Cc2ccccc2)NC(=O)c2cc(NC(C)C)cc(N3CCCCS3(=O)=O)c2)c1 | -0.22 | 1.05 | 0.68
13 | CCNC(=O)Nc1ccc(N(C)c2ccnc(NC3CC3)n2)cc1 | 5.12 | 3.87 | 5.35
14 | COc1cc2nc(N3CCN(c4nc(N)c5cc(OC)c(OC)cc5n4)CC3)nc(N)c2cc1OC | 5.24 | 4.56 | 4.05
15 | O=C(NCCCCN1CCC(c2ccc3c(c2OCc2ccncc2)CCCC3)CC1)c1ccc(-c2ccc(C(F)(F)F)cc2)cc1 | 1.51 | 1.48 | 0.42
16 | N#Cc1ccc(S(=O)(=O)N2C(c3cccc([N+](=O)[O-])c3)C(C(=O)c3ccccc3)N(C3CCCCC3)C2c2cccc([N+](=O)[O-])c2)cc1 (centres undefined) | 7.88 | 7.58 | 7.58
17 | Oc1cccc(-c2cnc3ccc(NCc4ccc(F)cc4)nn23)c1 | -3.17 | 0.63 | -1.63
18 | O=C(NC1CCN(Cc2ccccc2)CC1)c1cccc(-c2cc3cc(Cl)c(Cl)cc3[nH]2)c1 | 2.36 | -1.61 | -0.91
19 | CCCCCCCOc1ccc(NC(=O)Nc2ccc(Cn3ncc(N4CCCNCC4)c(Cl)c3=O)cc2)cc1 | -2.91 | -0.57 | -1.59

Row | Compound | inhibition [1] [%] | inhibition [2] [%] | inhibition [3] [%]
20 | O=C(Nc1cc(Cl)cc(Cl)c1)c1cc(Cl)c(=O)n(Cc2ccc(Cl)cc2)c1 | 3 | 5.94 | -0.15
21 | Cc1cccc(C(=O)Nc2ccnc(N3CCC(N(C)Cc4cccc(O)c4)CC3)c2)c1 | 2.07 | 1.88 | 3.02
22 | O=C(/C=C/c1ccc(Cl)c(Cl)c1)NCCCCCN1CCC(CCNC(=O)C2(c3ccc(Cl)cc3)CC2)CC1 | 16.5 | 6.12 | 3.58
23 | Cc1ccc(C)c(NC(=O)Nc2ccc(C)c(-c3ccc(C(=O)Nc4ccncc4)cc3)c2)c1 | 6.08 | 3.66 | 2.82
24 | CC(C)c1sc(N2CCN(C)CC2)nc1C(=O)Nc1ccc(F)cc1C(F)(F)F | 5.47 | 6.04 | 2.97
25 | CCCCCNc1nc(Nc2ccccc2C)nc2ccccc12 | 29.1 | 22.7 | 11
26 | COc1ccc(C2SCC(=O)N2CCc2ccc(OC)c(OC)c2)cc1 (centres undefined) | 2.35 | 1.37 | 2.36
27 | CCc1cn2c3c(cc(C(=O)N[C@@H](Cc4ccccc4)[C@H](O)CNC4CCOCC4)cc13)N(C(C)C)S(=O)(=O)CC2 | -1.49 | 3.8 | 0.93
28 | Cc1ccc(-c2nnc(Nc3ccc(C(=O)N4CCCCC4)cc3)c3ccccc23)cc1S(=O)(=O)NCC1CCCO1 (centres undefined) | 4.15 | 21.1 | 3.22
29 | CC(Oc1ccc(Cl)cc1)C(=O)Nc1cc(C(F)(F)F)ccc1-n1cncn1 (centres undefined) | 2.69 | 3.5 | 3.88
30 | O=C(Nc1ccc2c(c1)CCC2)c1nc(N2CCN(c3ccncc3)CC2)ccc1Cl | 1.84 | 1.86 | 1.75
31 | N#Cc1ccc2c(c1)CCN(CCC1CCC(NC(=O)c3cccc(-c4ccc(F)cc4)c3)CC1)CC2 (centres undefined) | 5.14 | 2.32 | 5.8
32 | Cc1cc(NC(=O)NC(=N)N)ccc1Cl | 6.27 | 5.72 | 3.21
33 | Cc1cc(NC(=O)NCCN2CCC(NS(=O)(=O)c3ccc(C(F)(F)F)cc3)C2)c2ccccc2n1 (centres undefined) | 11.8 | 11.8 | 7.4
34 | O=C(Cc1cccc(OCCCN(Cc2cccc(C(F)(F)F)c2Cl)CC(c2ccccc2)c2ccccc2)c1)NCc1ccco1 | -1.28 | 2.42 | -2.47
35 | CCOc1ccc(C(=O)Nc2cc(Br)c3c(c2)CNCC3)cc1Cl | 1.83 | 2.23 | -0.05
36 | CCOc1ccc2c(=NN=Cc3ccc(F)cc3)cc(C)[nH]c2c1 | 4.44 | 3.21 | 1.49
37 | CN1C(=CC(=O)NC(=O)c2ccccc2)C(C)(C)c2ccccc21 | 0.52 | 0.41 | 0.4
38 | O=C(Nc1ccc(-c2ccc(-c3nc4cc(C(F)(F)F)ccc4[nH]3)s2)cc1)c1c[nH]cn1 | 3.09 | 7.24 | 8.27
